# Test results from paper PMC7862700, “An all-to-all approach to the identification of sequence-specific readers for epigenetic DNA modifications on cytosine”.
# Legend:
# Test in all cases: DAPPL (digital affinity profiling via proximity ligation, sequencing); 10 mM Tris-HCl pH 7.5, 50 mM NaCl, 1 mM DTT, 4% glycerol, room temperature, 30 min; GST-TFs on glutathione beads, 16-mer random dsDNA library, 0.1% formaldehyde crosslink after washing; high values mean tight binding
# Details in all cases: protein: recombinant; tags: N-terminal GST; dsDNA, one strand shown
# FLI1 = molecular target: T1, FLI1 (Homo sapiens, UniProt Q01543 1-452)
# T1 sequence: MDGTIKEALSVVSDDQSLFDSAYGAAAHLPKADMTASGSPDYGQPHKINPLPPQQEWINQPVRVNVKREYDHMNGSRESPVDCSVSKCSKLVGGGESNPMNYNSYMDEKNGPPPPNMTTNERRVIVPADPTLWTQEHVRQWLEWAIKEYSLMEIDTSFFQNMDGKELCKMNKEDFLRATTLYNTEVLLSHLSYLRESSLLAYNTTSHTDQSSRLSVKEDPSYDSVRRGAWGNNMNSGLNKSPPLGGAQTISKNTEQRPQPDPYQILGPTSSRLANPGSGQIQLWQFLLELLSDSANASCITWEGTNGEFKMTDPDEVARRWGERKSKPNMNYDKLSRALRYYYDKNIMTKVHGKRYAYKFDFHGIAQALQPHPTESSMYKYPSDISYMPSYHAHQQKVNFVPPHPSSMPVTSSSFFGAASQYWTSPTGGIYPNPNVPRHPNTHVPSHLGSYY
# Method in brief: (§1)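 Each value of binding signal is a hexamer's read frequency for a factor divided by the same hexamer's frequency in the tag-only sample. Barcoded, bead-captured GST fusions of human transcription factors made in yeast were pooled with that sample and incubated with 200 nmole of a random double-stranded 16-mer DNA library in Tris/NaCl/DTT/glycerol buffer at room temperature for 30 min. Washing, 0.1% formaldehyde crosslinking, proximity ligation, PCR and Illumina NextSeq500 sequencing followed.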
# ELK1 = molecular target: T2, ELK1 (Homo sapiens, UniProt P19419 1-428)
# T2 sequence: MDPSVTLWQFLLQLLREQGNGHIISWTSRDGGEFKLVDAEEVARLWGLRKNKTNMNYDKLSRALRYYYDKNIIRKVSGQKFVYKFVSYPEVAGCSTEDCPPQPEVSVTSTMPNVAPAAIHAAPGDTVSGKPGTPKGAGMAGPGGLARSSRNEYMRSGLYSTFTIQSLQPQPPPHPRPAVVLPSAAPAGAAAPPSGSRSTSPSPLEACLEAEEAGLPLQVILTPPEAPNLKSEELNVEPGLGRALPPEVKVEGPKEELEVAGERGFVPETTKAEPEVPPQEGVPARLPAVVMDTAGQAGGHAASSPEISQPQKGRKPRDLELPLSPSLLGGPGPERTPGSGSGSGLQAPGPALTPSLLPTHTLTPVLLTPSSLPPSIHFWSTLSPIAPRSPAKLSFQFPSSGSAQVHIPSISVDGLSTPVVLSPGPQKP
# Method in brief: as §1
# GABPA = molecular target: T3, GABPA (Homo sapiens, UniProt Q06546 1-454)
# T3 sequence: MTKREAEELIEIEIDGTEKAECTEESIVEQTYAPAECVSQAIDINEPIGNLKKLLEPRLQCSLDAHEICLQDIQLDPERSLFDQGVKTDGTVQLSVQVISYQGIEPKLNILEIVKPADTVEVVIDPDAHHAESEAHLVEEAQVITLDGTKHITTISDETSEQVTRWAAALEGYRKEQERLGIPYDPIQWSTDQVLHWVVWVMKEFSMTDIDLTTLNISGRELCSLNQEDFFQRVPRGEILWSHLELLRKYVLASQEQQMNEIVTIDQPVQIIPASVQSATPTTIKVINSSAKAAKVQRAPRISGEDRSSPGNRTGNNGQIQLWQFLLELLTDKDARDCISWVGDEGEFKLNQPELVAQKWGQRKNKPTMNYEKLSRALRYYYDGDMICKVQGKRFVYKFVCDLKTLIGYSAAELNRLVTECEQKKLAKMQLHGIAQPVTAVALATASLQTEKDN
# Method in brief: as §1
# ERG = molecular target: T4, ERG (Homo sapiens, UniProt P11308 1-479)
# T4 sequence: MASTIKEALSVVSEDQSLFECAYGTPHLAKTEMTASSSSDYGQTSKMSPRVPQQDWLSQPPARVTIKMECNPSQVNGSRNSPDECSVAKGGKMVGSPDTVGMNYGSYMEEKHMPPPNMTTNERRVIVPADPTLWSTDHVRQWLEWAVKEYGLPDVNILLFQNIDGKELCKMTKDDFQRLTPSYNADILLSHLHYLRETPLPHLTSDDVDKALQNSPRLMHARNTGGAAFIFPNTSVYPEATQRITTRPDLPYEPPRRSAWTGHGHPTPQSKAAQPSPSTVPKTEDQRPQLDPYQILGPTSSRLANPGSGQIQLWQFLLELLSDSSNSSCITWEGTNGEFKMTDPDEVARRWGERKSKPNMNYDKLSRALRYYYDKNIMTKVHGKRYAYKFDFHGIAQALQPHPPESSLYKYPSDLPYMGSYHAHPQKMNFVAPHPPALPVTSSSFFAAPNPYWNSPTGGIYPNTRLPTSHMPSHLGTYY
# Method in brief: as §1
# ELF1 = ELF1 (Homo sapiens, UniProt P32519 1-619)
# Chain of ELF1 (P32519 whole entry): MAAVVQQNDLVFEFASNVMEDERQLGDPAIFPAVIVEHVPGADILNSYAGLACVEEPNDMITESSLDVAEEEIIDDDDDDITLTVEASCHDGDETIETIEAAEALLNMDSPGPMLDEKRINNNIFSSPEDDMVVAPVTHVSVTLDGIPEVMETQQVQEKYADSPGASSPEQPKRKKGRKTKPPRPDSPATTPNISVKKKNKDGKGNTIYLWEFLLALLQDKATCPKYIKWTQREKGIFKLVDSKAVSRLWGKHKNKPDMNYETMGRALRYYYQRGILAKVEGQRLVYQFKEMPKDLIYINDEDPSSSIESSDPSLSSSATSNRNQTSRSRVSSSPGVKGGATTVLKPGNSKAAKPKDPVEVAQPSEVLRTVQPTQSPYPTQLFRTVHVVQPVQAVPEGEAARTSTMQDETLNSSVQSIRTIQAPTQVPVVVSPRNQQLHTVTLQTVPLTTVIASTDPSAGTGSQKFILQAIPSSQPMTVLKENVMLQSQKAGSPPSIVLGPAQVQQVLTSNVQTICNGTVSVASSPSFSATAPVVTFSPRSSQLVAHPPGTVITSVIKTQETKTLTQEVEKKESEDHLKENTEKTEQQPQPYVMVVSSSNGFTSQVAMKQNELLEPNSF
# Method in brief: as §1
# EHF = molecular target: T5, EHF (Homo sapiens, UniProt Q9NZC4 1-300)
# T5 sequence: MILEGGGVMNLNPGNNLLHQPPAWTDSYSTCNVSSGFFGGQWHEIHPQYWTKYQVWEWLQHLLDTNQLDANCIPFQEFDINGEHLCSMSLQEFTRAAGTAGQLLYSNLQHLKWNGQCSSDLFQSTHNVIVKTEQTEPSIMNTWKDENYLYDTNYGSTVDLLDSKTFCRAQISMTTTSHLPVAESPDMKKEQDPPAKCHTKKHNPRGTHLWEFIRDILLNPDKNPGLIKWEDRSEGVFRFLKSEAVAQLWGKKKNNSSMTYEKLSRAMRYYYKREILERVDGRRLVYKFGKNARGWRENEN
# Method in brief: as §1
# SPI1 = SPI1 (Homo sapiens, UniProt P17947 1-270)
# Method in brief: as §1
# SPIB = SPIB (Homo sapiens, UniProt Q01892 1-262)
# Chain of SPIB (Q01892 whole entry): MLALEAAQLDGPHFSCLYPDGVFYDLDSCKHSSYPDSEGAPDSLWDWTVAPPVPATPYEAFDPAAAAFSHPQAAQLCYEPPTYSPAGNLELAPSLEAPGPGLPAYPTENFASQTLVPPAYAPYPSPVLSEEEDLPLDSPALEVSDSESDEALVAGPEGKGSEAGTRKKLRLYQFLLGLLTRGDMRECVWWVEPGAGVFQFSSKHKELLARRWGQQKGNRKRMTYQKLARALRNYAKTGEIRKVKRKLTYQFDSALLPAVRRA
# Method in brief: as §1
# ELK3 = molecular target: T6, ELK3 (Homo sapiens, UniProt P41970 1-407)
# T6 sequence: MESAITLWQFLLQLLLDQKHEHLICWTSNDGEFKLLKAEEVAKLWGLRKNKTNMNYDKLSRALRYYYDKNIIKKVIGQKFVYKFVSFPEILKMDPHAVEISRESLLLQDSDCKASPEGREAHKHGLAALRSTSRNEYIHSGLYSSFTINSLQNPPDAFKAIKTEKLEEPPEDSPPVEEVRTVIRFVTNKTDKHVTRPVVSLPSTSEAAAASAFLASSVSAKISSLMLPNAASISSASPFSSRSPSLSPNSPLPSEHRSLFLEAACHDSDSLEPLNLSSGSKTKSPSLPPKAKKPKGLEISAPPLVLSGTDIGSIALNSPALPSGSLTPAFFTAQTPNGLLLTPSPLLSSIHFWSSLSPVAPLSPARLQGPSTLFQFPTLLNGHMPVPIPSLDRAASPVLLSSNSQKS
# Method in brief: as §1
# FEV = molecular target: T7, FEV (Homo sapiens, UniProt Q99581 1-238)
# T7 sequence: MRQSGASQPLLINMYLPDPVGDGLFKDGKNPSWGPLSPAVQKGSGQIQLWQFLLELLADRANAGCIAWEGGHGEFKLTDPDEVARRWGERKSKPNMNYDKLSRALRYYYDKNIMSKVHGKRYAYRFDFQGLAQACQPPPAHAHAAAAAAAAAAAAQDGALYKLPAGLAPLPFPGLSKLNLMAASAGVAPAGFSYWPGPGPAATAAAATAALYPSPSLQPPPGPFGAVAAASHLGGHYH
# Method in brief: as §1
# ETV5 = ETV5 (Homo sapiens, UniProt P41161 1-510)
# Chain of ETV5 (P41161 whole entry): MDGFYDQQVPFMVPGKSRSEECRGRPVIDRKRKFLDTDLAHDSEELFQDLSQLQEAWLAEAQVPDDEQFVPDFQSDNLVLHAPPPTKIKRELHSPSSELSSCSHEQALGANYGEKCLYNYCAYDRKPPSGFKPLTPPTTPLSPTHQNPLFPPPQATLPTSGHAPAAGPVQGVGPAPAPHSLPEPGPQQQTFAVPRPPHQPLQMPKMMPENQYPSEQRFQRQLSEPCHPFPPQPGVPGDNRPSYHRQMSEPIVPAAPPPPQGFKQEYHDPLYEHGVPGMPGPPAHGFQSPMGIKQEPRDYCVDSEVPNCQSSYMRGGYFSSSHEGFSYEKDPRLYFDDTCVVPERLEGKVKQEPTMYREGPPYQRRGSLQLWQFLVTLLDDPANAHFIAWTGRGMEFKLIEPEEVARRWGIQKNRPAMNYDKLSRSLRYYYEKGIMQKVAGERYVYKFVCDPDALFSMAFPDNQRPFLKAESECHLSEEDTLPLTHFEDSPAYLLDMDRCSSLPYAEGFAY
# Method in brief: as §1
# SPIC = molecular target: T8, SPIC (Homo sapiens, UniProt Q8N5J4 1-248)
# T8 sequence: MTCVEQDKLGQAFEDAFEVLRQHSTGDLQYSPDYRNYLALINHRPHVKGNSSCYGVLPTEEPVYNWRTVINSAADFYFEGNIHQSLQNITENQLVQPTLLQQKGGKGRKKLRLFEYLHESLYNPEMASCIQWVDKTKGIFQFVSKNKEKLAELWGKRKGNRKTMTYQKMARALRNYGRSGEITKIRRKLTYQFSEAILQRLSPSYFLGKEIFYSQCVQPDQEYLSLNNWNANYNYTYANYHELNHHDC
# Method in brief: as §1
# ELF4 = ELF4 (Homo sapiens, UniProt Q99607 1-663)
# Chain of ELF4 (Q99607 whole entry): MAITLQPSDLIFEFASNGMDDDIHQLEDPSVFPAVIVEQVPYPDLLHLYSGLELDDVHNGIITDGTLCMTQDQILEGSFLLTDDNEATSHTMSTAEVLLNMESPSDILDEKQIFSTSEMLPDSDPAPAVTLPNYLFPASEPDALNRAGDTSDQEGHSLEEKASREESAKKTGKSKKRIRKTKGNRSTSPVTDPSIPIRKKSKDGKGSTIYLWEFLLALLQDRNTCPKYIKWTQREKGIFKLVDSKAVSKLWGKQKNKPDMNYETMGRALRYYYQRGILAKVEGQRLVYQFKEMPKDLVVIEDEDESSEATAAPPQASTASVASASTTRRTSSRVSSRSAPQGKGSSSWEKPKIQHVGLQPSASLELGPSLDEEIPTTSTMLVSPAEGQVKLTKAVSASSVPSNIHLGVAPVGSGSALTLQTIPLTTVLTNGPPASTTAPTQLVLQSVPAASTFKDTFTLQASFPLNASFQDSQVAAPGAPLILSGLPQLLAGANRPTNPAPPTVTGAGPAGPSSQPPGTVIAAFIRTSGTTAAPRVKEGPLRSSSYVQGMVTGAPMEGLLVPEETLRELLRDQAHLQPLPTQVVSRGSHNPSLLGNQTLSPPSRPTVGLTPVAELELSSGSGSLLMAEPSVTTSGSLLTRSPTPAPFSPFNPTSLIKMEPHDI
# Method in brief: as §1
# ELK4 = molecular target: T9, ELK4 (Homo sapiens, UniProt P28324-2 1-405)
# T9 sequence: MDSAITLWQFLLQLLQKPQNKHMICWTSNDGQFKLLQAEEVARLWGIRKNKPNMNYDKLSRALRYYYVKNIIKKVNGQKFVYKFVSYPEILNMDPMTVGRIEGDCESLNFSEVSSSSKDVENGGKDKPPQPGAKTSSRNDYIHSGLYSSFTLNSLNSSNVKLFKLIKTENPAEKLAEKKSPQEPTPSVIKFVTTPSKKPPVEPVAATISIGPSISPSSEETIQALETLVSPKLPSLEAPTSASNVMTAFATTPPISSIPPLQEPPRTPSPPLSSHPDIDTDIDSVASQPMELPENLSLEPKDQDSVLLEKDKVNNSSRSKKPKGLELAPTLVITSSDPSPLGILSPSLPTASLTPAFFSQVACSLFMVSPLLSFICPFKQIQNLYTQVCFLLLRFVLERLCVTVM
# Method in brief: as §1
# ETV2 = molecular target: T10, ETV2 (Homo sapiens, UniProt O00321 1-342)
# T10 sequence: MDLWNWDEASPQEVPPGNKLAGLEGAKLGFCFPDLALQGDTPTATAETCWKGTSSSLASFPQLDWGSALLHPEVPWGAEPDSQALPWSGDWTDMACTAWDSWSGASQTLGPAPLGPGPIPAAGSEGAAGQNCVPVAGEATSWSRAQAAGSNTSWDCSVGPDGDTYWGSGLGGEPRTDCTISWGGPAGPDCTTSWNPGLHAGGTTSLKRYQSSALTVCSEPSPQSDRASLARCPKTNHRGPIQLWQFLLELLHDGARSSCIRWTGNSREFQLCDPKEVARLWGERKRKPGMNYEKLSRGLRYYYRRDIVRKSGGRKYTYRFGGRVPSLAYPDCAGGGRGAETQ
# Method in brief: as §1
# ELF3 = molecular target: T11, ELF3 (Homo sapiens, UniProt P78545 1-371)
# T11 sequence: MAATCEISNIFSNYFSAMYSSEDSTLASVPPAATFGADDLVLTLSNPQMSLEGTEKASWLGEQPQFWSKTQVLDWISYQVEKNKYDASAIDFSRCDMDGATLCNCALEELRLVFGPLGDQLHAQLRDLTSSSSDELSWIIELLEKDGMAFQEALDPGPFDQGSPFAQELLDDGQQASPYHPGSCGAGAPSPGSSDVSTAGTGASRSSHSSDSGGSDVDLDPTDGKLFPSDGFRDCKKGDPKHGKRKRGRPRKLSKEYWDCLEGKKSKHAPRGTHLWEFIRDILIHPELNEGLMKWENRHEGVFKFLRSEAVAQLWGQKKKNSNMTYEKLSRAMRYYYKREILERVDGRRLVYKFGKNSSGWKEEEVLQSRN
# Method in brief: as §1
# ETV1 = ETV1 (Homo sapiens, UniProt P50549 1-477)
# Chain of ETV1 (P50549 whole entry): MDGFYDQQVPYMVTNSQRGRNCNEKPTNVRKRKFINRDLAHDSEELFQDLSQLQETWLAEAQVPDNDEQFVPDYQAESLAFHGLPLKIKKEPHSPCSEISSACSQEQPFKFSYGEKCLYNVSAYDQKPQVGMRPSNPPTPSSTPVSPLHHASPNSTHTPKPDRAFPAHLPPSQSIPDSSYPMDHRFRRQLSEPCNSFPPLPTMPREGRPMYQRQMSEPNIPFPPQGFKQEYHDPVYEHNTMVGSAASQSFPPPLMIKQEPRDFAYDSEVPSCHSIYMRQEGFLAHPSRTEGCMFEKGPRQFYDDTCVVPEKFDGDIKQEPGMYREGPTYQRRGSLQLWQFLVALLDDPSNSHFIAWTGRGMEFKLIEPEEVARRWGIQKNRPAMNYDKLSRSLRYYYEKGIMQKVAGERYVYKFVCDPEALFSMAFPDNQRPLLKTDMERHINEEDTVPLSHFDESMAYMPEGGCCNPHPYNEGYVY
# Method in brief: as §1
Sequence,binding signal (FLI1),binding signal (ELK1),binding signal (GABPA),binding signal (ERG),binding signal (ELF1),binding signal (EHF),binding signal (SPI1),binding signal (SPIB),binding signal (ELK3),binding signal (FEV),binding signal (ETV5),binding signal (SPIC),binding signal (ELF4),binding signal (ELK4),binding signal (ETV2),binding signal (ELF3),binding signal (ETV1)
CTGCGT,"1.12 fold enrichment (6-mer frequency, TF over GST control)","1.15 fold enrichment (6-mer frequency, TF over GST control)","1.16 fold enrichment (6-mer frequency, TF over GST control)","1.13 fold enrichment (6-mer frequency, TF over GST control)","1.17 fold enrichment (6-mer frequency, TF over GST control)","1.18 fold enrichment (6-mer frequency, TF over GST control)","1.16 fold enrichment (6-mer frequency, TF over GST control)","1.12 fold enrichment (6-mer frequency, TF over GST control)","1.24 fold enrichment (6-mer frequency, TF over GST control)","1.07 fold enrichment (6-mer frequency, TF over GST control)","1.09 fold enrichment (6-mer frequency, TF over GST control)","1.31 fold enrichment (6-mer frequency, TF over GST control)","1.09 fold enrichment (6-mer frequency, TF over GST control)","1.3 fold enrichment (6-mer frequency, TF over GST control)","1.09 fold enrichment (6-mer frequency, TF over GST control)","1.07 fold enrichment (6-mer frequency, TF over GST control)","1.11 fold enrichment (6-mer frequency, TF over GST control)"
TCGCCG,"1.14 fold enrichment (6-mer frequency, TF over GST control)","1.24 fold enrichment (6-mer frequency, TF over GST control)","1.27 fold enrichment (6-mer frequency, TF over GST control)","1.24 fold enrichment (6-mer frequency, TF over GST control)","1.23 fold enrichment (6-mer frequency, TF over GST control)","1.34 fold enrichment (6-mer frequency, TF over GST control)","1.14 fold enrichment (6-mer frequency, TF over GST control)","1.16 fold enrichment (6-mer frequency, TF over GST control)","1.16 fold enrichment (6-mer frequency, TF over GST control)","1.26 fold enrichment (6-mer frequency, TF over GST control)","1.03 fold enrichment (6-mer frequency, TF over GST control)","1.09 fold enrichment (6-mer frequency, TF over GST control)","1.21 fold enrichment (6-mer frequency, TF over GST control)","1.3 fold enrichment (6-mer frequency, TF over GST control)","1.2 fold enrichment (6-mer frequency, TF over GST control)","1.21 fold enrichment (6-mer frequency, TF over GST control)","1.37 fold enrichment (6-mer frequency, TF over GST control)"
